Experimental findings from PubChem BioAssay are described below.

The list shows a part of the results. Activity calls are given as the source filed them. Unless noted, how the calls were made is not given here.

Experiment [1] addresses Regulator of G-protein signaling 16 (Homo sapiens) (UniProt O15492). The experiment can be described thus: small molecules altering RGS protein interactions with GNAO1 – biochemical, multiplexed beads, flow cytometry, RGS4/7/8/16/19, primary screen (AID 1504).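 Further: fluorescently labeled Galpha-o bound to GDP with aluminium fluoride binding biotinylated RGS beads.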 Conditions: multiplexed bead flow cytometry, measured here: RGS16 interaction, at 10 µM.
For experiment [2], the target named is Regulator of G-protein signaling 19 (Homo sapiens) (UniProt P49795). The description is as above. Conditions: multiplexed bead flow cytometry, measured here: RGS19 interaction, at 10 µM.
Experiment [3] concerns the target Regulator of G-protein signaling 4 (Homo sapiens) + Guanine nucleotide-binding protein G(o) subunit alpha (Homo sapiens) (UniProt P49798+P09471). Described as above. Conditions: multiplexed bead flow cytometry, at 10 µM.
Experiment [4] concerns the target Regulator of G-protein signaling 7 (Homo sapiens) (UniProt P49802). The description is as above. Conditions: multiplexed bead flow cytometry, measured here: RGS7 interaction, at 10 µM.
Experiment [5] concerns the target Regulator of G-protein signaling 8 (Homo sapiens) (UniProt P57771). The experiment is described as above. Conditions: multiplexed bead flow cytometry, measured here: RGS8 interaction, at 10 µM.
Experiment [6] is described as follows: interference with biotin-avidin bead interaction – biochemical, flow cytometry, bead-based, counter-screen for RGS protein interaction modulators (AID 1783;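 active means inhibition above 50%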;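 on inhibition: median green fluorescence of gated singlet beads compared with DMSO control wells; 0% = DMSO wells and 100% = complete loss of bead fluorescence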). Conditions: streptavidin beads, fluorescein-biotin binding; at 10 µM, stronger effect = higher value.
Experiment [7] concerns the target Guanine nucleotide-binding protein G(o) subunit alpha (Homo sapiens) (UniProt P09471). The experiment can be described thus: retest of RGS8-Galphao interaction hits – biochemical, multiplexed bead flow cytometry, single concentration, confirmation (AID 1836; in the data active means binding response below about 72% or above about 130%; inactive means in between;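 further: Galphao activated as GDP AlF4 complex before binding bead RGS8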). Conditions: bead-based flow cytometry RGS8-Galphao binding, fluorescence; at 10 µM; actives lie on both sides.

For experiment [8] the target is unchanged. The experiment is described as follows: retest of RGS7-Galphao interaction hits – biochemical, multiplexed bead flow cytometry, single concentration, confirmation (AID 1837; in the data active means response below about 75% or above about 130%; inactive means in between;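 further: fluorescent Galphao activated with GDP and aluminum fluoride binding bead-coupled RGS7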). Conditions: bead-based flow cytometry RGS7-Galphao binding; at 10 µM; actives lie on both sides.
The target in experiment [9] is Regulator of G-protein signaling 16 (Homo sapiens) + Guanine nucleotide-binding protein G(o) subunit alpha (Homo sapiens) (UniProt O15492+P09471). The experiment is described as follows: RGS16 and Galphao interaction regulators – biochemical, single concentration, multiplexed bead flow cytometry, confirmation (AID 1838; in the data active means response below about 74% or above about 130%; inactive means in between;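 further: Galphao activated as the GDP aluminium fluoride complex binding bead-coupled RGS16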). Conditions: bead-based flow cytometry, at 10 µM, actives lie on both sides.

Experiment [10] deals with Guanine nucleotide-binding protein G(o) subunit alpha (Homo sapiens) (UniProt P09471). The experiment can be described thus: RGS4 and Galphao interaction regulators – biochemical, single concentration, multiplexed bead flow cytometry, confirmation (AID 1840; in the data active means binding response below about 74% or above about 130%; inactive means in between). Conditions: at 10 µM, actives lie on both sides.
Experiment [11] addresses Guanine nucleotide-binding protein G(o) subunit alpha (Homo sapiens) + Regulator of G-protein signaling 19 (Homo sapiens) (UniProt P09471+P49795). The experiment can be described thus: RGS19 interaction with Gαo, hit retest – biochemical, single point, multiplexed bead flow cytometry, confirmation (AID 1841; in the data active means response below about 50% or above about 160%; inactive means in between;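 further: 100% = no compound control and 0% = blank background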). Conditions: bead-based flow cytometry RGS19-Galphao binding; at 10 µM; actives lie on both sides.

Experiment [12] deals with Ras-related C3 botulinum toxin substrate 1 (Homo sapiens) (UniProt P63000). The experiment can be described thus: inhibition of wildtype Rac1 nucleotide loading – biochemical, multiplex bead flow cytometry, dose response (AID 1340;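 active means dose curve with midpoint inside tested range, moderate steepness, plateau gap beyond fit error, low compound glow and bead-link interference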). Conditions: GST-Rac1 beads, Bodipy-FL-GTP binding; at 100 µM (top of the series) unless noted.

Chain of Guanine nucleotide-binding protein G(o) subunit alpha (Homo sapiens) (P09471 whole entry, looked up): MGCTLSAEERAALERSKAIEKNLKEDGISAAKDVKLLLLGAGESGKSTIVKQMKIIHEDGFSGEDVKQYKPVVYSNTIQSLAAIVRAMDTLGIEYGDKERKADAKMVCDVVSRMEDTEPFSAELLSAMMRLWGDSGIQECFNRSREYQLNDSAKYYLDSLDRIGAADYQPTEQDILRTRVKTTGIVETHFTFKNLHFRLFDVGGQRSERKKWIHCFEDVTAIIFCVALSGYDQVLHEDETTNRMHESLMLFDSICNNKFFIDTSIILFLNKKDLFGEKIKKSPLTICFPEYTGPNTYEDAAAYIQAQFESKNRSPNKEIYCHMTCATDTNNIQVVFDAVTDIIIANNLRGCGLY
Chain of Regulator of G-protein signaling 4 (Homo sapiens) + Guanine nucleotide-binding protein G(o) subunit alpha (Homo sapiens) (P09471 whole entry, looked up): as above
Chain of Regulator of G-protein signaling 4 (Homo sapiens) + Guanine nucleotide-binding protein G(o) subunit alpha (Homo sapiens) (P49798 whole entry, looked up): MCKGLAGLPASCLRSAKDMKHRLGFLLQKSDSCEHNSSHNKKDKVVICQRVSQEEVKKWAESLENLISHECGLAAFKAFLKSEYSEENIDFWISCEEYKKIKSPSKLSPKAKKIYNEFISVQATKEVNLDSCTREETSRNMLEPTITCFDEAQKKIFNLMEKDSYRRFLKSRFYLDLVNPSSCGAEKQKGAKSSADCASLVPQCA
Chain of Guanine nucleotide-binding protein G(o) subunit alpha (Homo sapiens) + Regulator of G-protein signaling 19 (Homo sapiens) (P09471 whole entry, looked up): as the sequence (P09471 whole entry, looked up) above
Chain of Guanine nucleotide-binding protein G(o) subunit alpha (Homo sapiens) + Regulator of G-protein signaling 19 (Homo sapiens) (P49795 whole entry, looked up): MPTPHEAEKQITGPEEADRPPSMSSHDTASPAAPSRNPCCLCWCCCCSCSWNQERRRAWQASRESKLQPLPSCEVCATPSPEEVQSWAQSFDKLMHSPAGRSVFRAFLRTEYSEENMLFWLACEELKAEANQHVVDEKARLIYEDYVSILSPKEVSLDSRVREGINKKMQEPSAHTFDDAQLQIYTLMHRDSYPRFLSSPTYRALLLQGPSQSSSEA
Chain of Regulator of G-protein signaling 16 (Homo sapiens) + Guanine nucleotide-binding protein G(o) subunit alpha (Homo sapiens) (O15492 whole entry, looked up): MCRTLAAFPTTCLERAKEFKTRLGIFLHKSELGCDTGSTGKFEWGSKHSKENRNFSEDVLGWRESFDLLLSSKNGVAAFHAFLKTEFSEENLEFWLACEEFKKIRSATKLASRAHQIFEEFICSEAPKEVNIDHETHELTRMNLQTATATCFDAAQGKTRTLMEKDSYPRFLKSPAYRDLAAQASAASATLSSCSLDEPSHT
Chain of Regulator of G-protein signaling 16 (Homo sapiens) + Guanine nucleotide-binding protein G(o) subunit alpha (Homo sapiens) (P09471 whole entry, looked up): as the sequence (P09471 whole entry, looked up) above

In experiment [1], `CC(=O)N1CC[n+]2c(-c3ccc([N+](=O)[O-])cc3)csc21` came in with an RGS16–Galpha-o binding response of 12.8%. Moreover, in [2], the RGS19–Galpha-o binding response worked out at 114%. In [3], the RGS4–Galpha-o binding response was 57% (active). Further, in experiment [4], the RGS7–Galpha-o binding response came out at 102%. The same compound displayed an RGS8–Galpha-o binding response in [5] of 63.1%. Also, the inhibition in experiment [6] is -0.8% (inactive). Also, the values for the binding response (% of control) in [7] and in [10] were 80.5% (inactive) and 66.7% (active), respectively. Also, the response (percent of control binding) in experiment [8] was 67.2% (active); in experiment [11], 62.5% (inactive). In experiment [9], the response (% of control binding) is 58% (active).

Regarding `O=c1[nH]c2ccccc2s1`, the RGS16–Galpha-o binding response in experiment [1] was 23%. Moreover, the RGS19–Galpha-o binding response in experiment [2] is 148%. For the same compound, in [3], the RGS4–Galpha-o binding response was 88.6% (active). Besides, the RGS7–Galpha-o binding response in experiment [4] was determined as 88.2%. Moreover, the RGS8–Galpha-o binding response in experiment [5] came out at 79%. Besides, the inhibition in [6] was -0.3% (inactive). For the same compound, the binding response (% of control) in experiment [7] is 103% (inactive); in experiment [10] it was 102% (inactive). In addition, the response (percent of control binding) was 102% (inactive) in experiment [8] and 99.2% (inactive) in [11]. Further, the response (% of control binding) in experiment [9] was 101% (inactive).

The compound `Cc1cc(C)nc(/N=C2\NC(=O)CC(C(=O)O)N2c2ccc(Cl)cc2Cl)n1` (centres undefined) displayed an RGS16–Galpha-o binding response in [1] of 99.8%. Moreover, the RGS19–Galpha-o binding response in experiment [2] turned out to be 104%. Also, the RGS4–Galpha-o binding response in experiment [3] is 117% (active). Also, in experiment [4], the RGS7–Galpha-o binding response was 170%. Besides, the RGS8–Galpha-o binding response in experiment [5] was found to be 107%. The inhibition in experiment [6] was 0.1% (inactive). Besides, the binding response (% of control) in [7] and in [10] was 102% (inactive) in each case. Moreover, the response (percent of control binding) in [8] and in [11] was 101% (inactive) in each case. For the same compound, in experiment [9], the response (% of control binding) is 102% (inactive).

Turning to `Cc1ccc(C)c(OCC(=O)N2CCN(C(=O)c3ccco3)CC2)c1`, in [1], the RGS16–Galpha-o binding response was found to be 24.4%. Moreover, the RGS19–Galpha-o binding response in experiment [2] amounted to 113%. In addition, in experiment [3], the RGS4–Galpha-o binding response is 83.7% (active). In experiment [4], the RGS7–Galpha-o binding response stood at 89.8%. Also, in [5], the RGS8–Galpha-o binding response was determined as 88.5%. Further, the inhibition in experiment [6] was 2.8% (inactive). The binding response (% of control) in experiment [7] was 104% (inactive); in [10] it was 106% (inactive). In addition, the response (percent of control binding) was 104% (inactive) in experiment [8] and 110% (inactive) in [11]. Besides, the response (% of control binding) in experiment [9] was 107% (inactive).

`O=C(Nc1ccc(-n2ccnc2P(=O)(O)c2ccccc2)cc1)c1ccccc1Br` showed an RGS16–Galpha-o binding response in experiment [1] of 143%. Moreover, in experiment [2], the RGS19–Galpha-o binding response was found to be 394%. The RGS4–Galpha-o binding response in [3] is 138% (active). Besides, the RGS7–Galpha-o binding response in [4] came to 152%. For the same compound, the RGS8–Galpha-o binding response in [5] was found to be 105%. Besides, the result in experiment [6] was inactive. In addition, the binding response (% of control) in experiment [7] is 114% (inactive); in experiment [10] it was 129% [activator] (active). The response (percent of control binding) in [8] was 135% [activator] (active); in experiment [11] it was 139% (inactive). Also, in experiment [9], the response (% of control binding) was 118% (inactive).

As for `CCCC(=O)N=c1sc2cccc(F)c2n1C`, the RGS16–Galpha-o binding response in experiment [1] was determined as 76.5%. Further, the RGS19–Galpha-o binding response in [2] is 14800%. For the same compound, the RGS4–Galpha-o binding response in [3] is 58.4% (active). Also, the RGS7–Galpha-o binding response in experiment [4] stood at 18%. Besides, the RGS8–Galpha-o binding response in [5] was found to be 37.2%.

The compound `Cc1ccc(OCC(O)CN2CCN(CC(O)COc3ccc(C)cc3Cl)CC2)c(Cl)c1` (centres undefined) displayed an RGS16–Galpha-o binding response in experiment [1] of 367%. In addition, the RGS19–Galpha-o binding response in [2] is 114%. Further, in experiment [3], the RGS4–Galpha-o binding response was 139% (active). Besides, the RGS7–Galpha-o binding response in experiment [4] turned out to be 127%. In experiment [5], this compound yielded an RGS8–Galpha-o binding response of 165%.

Compound `CCOc1cc(C(=O)N2CCc3cc(OC)c(OC)cc3C2)ccc1OC(F)F` returned an RGS16–Galpha-o binding response in [1] of 124%. In addition, the RGS19–Galpha-o binding response in experiment [2] was -289%. Further, the RGS4–Galpha-o binding response in experiment [3] is 128% (active). In addition, the RGS7–Galpha-o binding response in experiment [4] was determined as 159%. Also, the RGS8–Galpha-o binding response in experiment [5] worked out at 105%.

In the case of `COc1ccc(-n2c(SCC(=O)OC(C)C)nnc2-c2ccccn2)cc1`, the RGS16–Galpha-o binding response in experiment [1] is 242%. For the same compound, the RGS19–Galpha-o binding response in [2] was found to be 103%. The RGS4–Galpha-o binding response in [3] was 106% (active). In addition, in experiment [4], the RGS7–Galpha-o binding response worked out at 101%. Further, the RGS8–Galpha-o binding response in experiment [5] came out at 134%. The inhibition in experiment [6] is -1.2% (inactive). For the same compound, the values for the binding response (% of control) in [7] and in [10] were 99.1% (inactive) and 97.2% (inactive), respectively. Besides, the response (percent of control binding) in [8] was 96.9% (inactive); in experiment [11], 60.1% (inactive). In experiment [9], the response (% of control binding) was 93.3% (inactive).

With `O=C1CCC(=O)N(O)CCCCCNC(=O)CCC(=O)N(O)CCCCCNC(=O)CCC(=O)N(O)CCCCCN1`, the RGS16–Galpha-o binding response in experiment [1] was found to be 40.8%. Further, the RGS19–Galpha-o binding response in [2] came to 4280%. For the same compound, in experiment [3], the RGS4–Galpha-o binding response was 52.2% (active). Also, in experiment [4], the RGS7–Galpha-o binding response is -117%. In [5], this compound registered an RGS8–Galpha-o binding response of 55.9%. In [6], the inhibition is -0.3% (inactive). Moreover, the values for the binding response (% of control) in [7] and in experiment [10] were 53.5% (active) and 61.5% (active), respectively. Besides, the response (percent of control binding) was 59.4% (active) in experiment [8] and 62.2% (inactive) in [11]. In addition, the response (% of control binding) in [9] is 45.6% (active).

Compound `Cc1ccc(C(=O)COC(=O)c2ccc3c(c2)C(=O)N(c2cccc4ncccc24)C3=O)cc1` came in with a GTP binding signal, raw median fluorescence (lower = inhibition) (MCF (arbitrary fluorescence units)) in [12] of 151.

As to `Fc1cc(F)c2nc(Nc3nc4c(F)cccc4s3)sc2c1`, the RGS16–Galpha-o binding response in [1] amounted to 192%. The RGS19–Galpha-o binding response in experiment [2] was -2.22%. In addition, the RGS4–Galpha-o binding response in experiment [3] is 110% (active). In addition, in experiment [4], the RGS7–Galpha-o binding response amounted to 112%. The RGS8–Galpha-o binding response in experiment [5] is 122%. In [6], the inhibition was 0% (inactive). Moreover, the binding response (% of control) in experiment [7] and in experiment [10] was 103% (inactive) each time. Moreover, the values for the response (percent of control binding) in [8] and in [11] were 103% (inactive) and 107% (inactive), respectively. In addition, in experiment [9], the response (% of control binding) is 103% (inactive).
